DT40 TDP1 no CPT = qHTS for Inhibitors of human tyrosyl-DNA phosphodiesterase 1 (TDP1): qHTS in cells in absence of CPT; DT40 Tdp1-/- hTDP1 cells, no CPT, ATP luminescence, 48 h; Potency, µM (highest dose often 46.2 µM), inactives show at the highest dose activity change, negative = growth inhibition, most hits filed as inhibitors; 15% of 420,000 active; further: potency means the concentration at half of the fitted maximal effect; nearly all actives have a fitted effect of over 55% in size
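Stably hTDP1-transfected Tdp1-null chicken DT40 cells were treated with library compounds minus camptothecin and grown for at least 48 hr at 37 °C, after which cellular ATP was quantified by luminescence.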
VP16 counter = VP16 counterscreen qHTS for inhibitors of ROR gamma transcriptional activity | Potency, µM (doses to about 53.6 µM), for the others: at the top dose activity, negative = inhibition, usual class: inhibitors | Drosophila S2 Gal4-VP16 UAS-luciferase, luminescence, 20 h | 3.5% of 310,000 active | AID 2546, 2010;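 further: Gal4-VP16 expression switched on by copper sulfate through the metallothionein promoter; potency means the concentration at half of the fitted maximal effect; nearly all actives have a fitted effect of over 50% in size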
IL1B secr inh = qHTS for Inhibitors of Inflammasome Signaling: IL-1-beta AlphaLISA Primary Screen; 4.7% of 360,000 active; AID 743279, 2014; THP-1 LPS/ATP IL-1B secretion, AlphaLISA, 16 h; active compounds read low; activity change, % at 57.5 µM; in the data active means activity change below about -50%; inconclusive means mostly about -30% to -49%
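Secreted IL-1B measured by AlphaLISA bead assay after 16 h compound exposure of THP-1 cells; compounds (final up to 57.5 uM) added 1 h before LPS (250 ng/mL) and ATP (1.25 mM) stimulation; lower signal means less secretion.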
DT40 TDP1 CPT = qHTS for Inhibitors of human tyrosyl-DNA phosphodiesterase 1 (TDP1): qHTS in cells in presence of CPT. chicken DT40 Tdp1-/-;hTDP1 cells + 20 nM CPT, ATP luminescence, 48 h. Potency, µM (highest dose often 46.2 µM), for the others: top-dose activity change, negative = growth inhibition, actives largely listed as inhibitors. 12% of 420,000 active; further: potency means the concentration at half of the fitted maximal effect; nearly all actives have a fitted effect of over 55% in size
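Cell growth measured by CellTiter-Glo luminescence after a minimum 48 h, 37 C compound exposure with 20 nM CPT in Tdp1-knockout DT40 cells stably expressing hTDP1, seeded 400/well; qHTS titration format.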
ELG1 repair inh = qHTS screen for small molecules that inhibit ELG1-dependent DNA repair in human embryonic kidney (HEK293T) cells expressing luciferase-tagged ELG1; 2.3% of 330,000 active; HEK293T ELG1-luciferase reporter, luminescence, 16 h; DNA damage induced by 5-fluorouridine; Potency, µM (highest dose often 46.1 µM), for inactives: at the highest dose activity change, negative = inhibition, usual class: inhibitors; further: potency means the concentration at half of the fitted maximal effect; nearly all actives have a fitted effect of over 55% in size
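HEK293T cells expressing luciferase-tagged ELG1 (2,000/well) received 5-Fluorouridine plus compound or DMSO for 16 hr at 37 °C. Luciferase was read by ONE-Glo luminescence after 30 min at room temperature.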
RORg inh = qHTS for inhibitors of ROR gamma transcriptional activity. 5.4% of 310,000 active. Potency, µM (top dose mostly 53.6 µM), for inactives: at the top dose activity change, negative = inhibition, actives largely listed as inhibitors. Drosophila S2 Gal4-RORgamma UAS-luciferase reporter, 20 h. Nuclear receptor ROR-gamma (Mus musculus), P51450; further: potency means the concentration at half of the fitted maximal effect; nearly all actives have a fitted effect of over 60% in size
Target sequence (P51450 whole entry, looked up, the tested form may be a part): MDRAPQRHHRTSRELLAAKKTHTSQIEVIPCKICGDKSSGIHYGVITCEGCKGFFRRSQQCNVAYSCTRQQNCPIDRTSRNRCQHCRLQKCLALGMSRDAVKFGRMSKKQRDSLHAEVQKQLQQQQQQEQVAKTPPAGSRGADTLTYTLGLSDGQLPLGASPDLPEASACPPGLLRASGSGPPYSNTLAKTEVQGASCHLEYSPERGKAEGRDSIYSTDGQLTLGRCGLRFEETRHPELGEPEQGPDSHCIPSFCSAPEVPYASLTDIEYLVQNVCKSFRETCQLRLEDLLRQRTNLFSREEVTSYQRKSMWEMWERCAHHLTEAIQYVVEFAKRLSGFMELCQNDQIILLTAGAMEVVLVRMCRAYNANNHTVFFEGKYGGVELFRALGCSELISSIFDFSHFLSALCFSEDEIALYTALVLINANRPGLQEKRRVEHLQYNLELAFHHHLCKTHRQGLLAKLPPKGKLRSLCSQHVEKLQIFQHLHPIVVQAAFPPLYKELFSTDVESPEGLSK
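Using a luciferase readout, inhibitors were identified by reduced reporter activity in Drosophila cells coexpressing a copper-inducible Gal4–ROR gamma fusion and UAS-driven Photinus luciferase, incubated 20 hr after 700 uM copper sulfate.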
The depositor's hits bear a star; ? = inconclusive; . = not tested or not shown; [ ] = remark or other dose. Only some compounds are listed: those with a hit (about 21% of all), similar ones and a draw of the others. Unless noted, the call rests on the fitted dose curve; in most records, active means well fitted curve in the direction sought with a large enough effect; inconclusive means small, poorly fitted or top-dose-only effect, or another doubt; inactive means no such curve, though single readings can be large; an effect the other way counts as inactive or inconclusive. On the % scale 0 is the no-effect control and ±100 the full control effect.

SMILES	DT40 TDP1 no CPT	VP16 counter	IL1B secr inh	DT40 TDP1 CPT	ELG1 repair inh	RORg inh
CCOc1ccccc1CNC(=O)C1CCN(C(=O)c2sccc2-n2cccc2)CC1	?	-10.7%	-9.0	?	13µM*	19.7%
Cc1cn([C@H]2C[C@H](O)[C@@H](CNS(=O)(=O)N3CCCC3)O2)c(=O)[nH]c1=O	-1.0%	.	15.0	-18.1%	.	.
COc1ccc(C(=O)N(Cc2nc(-c3ccc(C)cc3)no2)C2CCCCC2)cc1OC	?	-8.6%	-67.0*	?	?	-18.2%
O=C(NCc1nnc2c(C(F)(F)F)cc(Cl)cn12)c1ccc(Br)o1	5.0%	-2.5%	18.2	-3.6%	?	-3.6%
Cc1cccc(NC(=O)c2nc[nH]c2C(=O)Nc2ccccc2F)c1	?	.	8.7	?	.	.
COc1ccc2cnn(-c3ccccc3)c(=O)c2c1OC	?	11.1%	-18.3	?	?	30.4%
Cc1ccc(S(=O)(=O)NCC(=O)OCN2C(=O)c3ccccc3C2=O)cc1	20.6µM*	2.4%	17.0	?	-4.5%	3.7%
O=C(CCCCn1c(=O)[nH]c2ccccc2c1=O)NCCC1=CCCCC1	-29.5%	-10.4%	3.4	-4.5%	-3.4%	12.9%
CNC(=S)N1CCN(c2ccc(Cl)c(Cl)c2)CC1	16.4µM*	1.5%	-58.1*	23.1µM*	0.3%	27.1%
Cc1nnc2sc(SCc3cccc(Cl)c3)nn2c1=O	?	29.5%	-99.7*	-7.7%	?	7.2%
CCCCc1ccc(NC(=O)CSC2=C(C#N)C(c3ccco3)C3=C(CCCC3=O)N2)cc1 (stereo not given)	?	-8.4%	-86.0*	?	18.4µM*	-3.0%
C/C(=N\OCC(=O)N/N=C/c1ccccc1O)c1cccs1	4.61µM*	2.24µM*	247.2	4.11µM*	-12.2%	1.12µM*
COc1cc(-c2nc(-c3cccc(C)c3)no2)cc(OC)c1OC	23.1µM*	-12.1%	-20.1	18.4µM*	18.4µM*	36.6%
O=C(Cc1ccc(F)cc1)NCc1ccc2c(c1)CCN2C(=O)c1ccc(F)cc1	9.2µM*	.	.	?	.	.
O=c1oc2ccc3ccccc3c2cc1-c1nnc(Nc2cccc(C(F)(F)F)c2)s1	-4.2%	.	.	-14.0%	.	.
CCCOc1cccc(C(=O)N(Cc2ccccc2)C2CCS(=O)(=O)C2)c1 (stereo not given)	?	-14.7%	24.8	-4.5%	-5.9%	31.0%
CN(C)CCNC(=O)C1CCN(Cc2cc3ccccc3n2Cc2ccccc2)CC1	16.4µM*	.	.	20.6µM*	.	.
O=C(CSc1n[nH]c(-c2ccccn2)n1)Nc1ccccc1	?	?	177.9	23.1µM*	?	?
CCN1C(=O)C(CC(=O)Nc2ccc(F)cc2)N(CCc2ccc(OC)cc2)C1=S (stereo not given)	?	-14.5%	?	4.0%	?	39.6%
CN(C(=O)CCl)C1CCCc2ccccc21 (stereo not given)	2.91µM*	-10.1%	-107.3*	2.59µM*	3.8%	?
CCc1nn(CC(=O)N2CCN(c3cccc(C)c3C)CC2)c(=O)c2cc3sccc3n12	-3.3%	.	.	-6.1%	.	.
Cc1ccc(C(=O)CSc2nnc(-c3ccc4[nH]c(C)c(C)c4c3)o2)cc1C	25.9µM*	-3.4%	6.1	?	6.7%	8.6%
CCOC(=O)CSC1=C(C#N)C(c2ccccc2C)C2=C(CCCC2=O)N1 (stereo not given)	-4.8%	-24.2%	5.9	2.7%	-1.6%	-27.1%
COc1ccc(OC)c(CCNC(=O)Cn2cccc2C(=O)c2ccccc2C)c1	8.2µM*	-5.4%	0.0	?	?	-1.6%
CN(C)c1ccc(/C=C2/C[N+](C)(C)C/C(=C/c3ccc(N(C)C)cc3)C2=O)cc1	3.66µM*	.	-98.2*	2.59µM*	.	.
SMILES	DT40 TDP1 no CPT	VP16 counter	IL1B secr inh	DT40 TDP1 CPT	ELG1 repair inh	RORg inh
Cc1onc(-c2ccccc2)c1C(=O)NC(=S)NNC(=O)c1cc(-c2ccc(F)cc2)n[nH]1	20.6µM*	-25.0%	2.6	?	?	?
CC(=O)[C@@H]1[C@@H](C(=O)c2ccc(F)cc2)[C@]2(C(=O)Nc3ccccc32)[C@H]2C=Cc3cc(F)ccc3N12	?	-7.8%	-74.1*	?	-16.8%	18.6%
CCOC(=O)c1ccc(NC(=O)C2CC(O)CN2S(=O)(=O)c2ccc(C)cc2)cc1 (stereo not given)	?	.	11.6	-25.1%	?	.
CCOC(=O)c1ccc(NC(=O)c2cccc3c(=O)c4c([nH]c23)CCCC4)cc1	-29.3%	.	.	?	.	.
CCOC(=O)c1c(NC(=O)C2CCCO2)sc(C(N)=O)c1C (stereo not given)	-27.8%	-15.9%	-3.7	-14.1%	-3.0%	-5.1%
CCOC(=O)N1CCN(C(=O)c2ccc3c(=O)n(CCC4=CCCCC4)c(=O)[nH]c3c2)CC1	18.4µM*	0.2%	?	16.4µM*	?	22.4%
O=C(Nc1ccccc1)c1ccc2c(O)c(S(=O)(=O)c3ccc(Cl)cc3)c(=O)[nH]c2c1	1.3%	.	.	7.8%	.	.
CC(C)NC(=O)C1(C)CCN1C(=O)c1ccc2c(c1)OCO2 (stereo not given)	-12.6%	.	16.2	2.7%	.	.
OC[C@@H]1CN(Cc2ccccc2)C[C@H](n2cnc3c(NCc4ccncc4)ncnc32)O1	5.8%	.	13.4	-5.7%	.	.
CCc1nc2ccccc2c(C(=O)OCc2nnc(-c3ccccc3)o2)c1C	?	-10.1%	2.1	18.4µM*	20.6µM*	16.9%
CCCCNC(=O)c1nc(C2CCN(S(=O)(=O)c3c(OC)cccc3OC)CC2)oc1-c1ccccc1	9.2µM*	.	-18.7	11.6µM*	.	.
Nc1ncnc2nn(C3OC(CO)C(O)C3O)nc12 (stereo not given)	1.84µM*	.	52.6	4.11µM*	.	.
Nn1cnnc1N/N=C\c1ccc(-c2ccccc2[N+](=O)[O-])o1	-29.8%	?	16.7	?	16.5%	?
O=C(Nc1nc(-c2cccnc2)cs1)c1ccc(S(=O)(=O)N2CCOCC2)cc1	?	1.4%	2.7	?	?	24.3%
CCOc1cc(-c2nc(-c3ccccc3OC)no2)cc(OCC)c1OCC	29.1µM*	-0.4%	?	?	?	3.8%
O=C(NCc1csc(-c2cccs2)n1)Nc1ccc(C(F)(F)F)cc1	?	-5.6%	.	5.5%	?	-10.8%
CCCCCn1c(=S)[nH]c2cc(C(=O)N3CCN(C(=O)OCC)CC3)ccc2c1=O	?	?	55.1	-22.8%	1.9%	?

Compound activity as filed in PubChem BioAssay.
